Test in all cases: qHTS profiling for inhibitors of Plasmodium falciparum proliferation (AID 504749); also: nearly all actives have a fitted effect of over 60% in size
What all share (conditions): P. falciparum in erythrocytes, SYBR Green DNA, 72 h; series mostly up to 28.7 µM

Assay [1] relates to CP266. A digest of the protocol:
(§1)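 Three-day growth assay of blood-stage parasites in erythrocytes (0.3% parasitemia, 2.5% hematocrit) at 37 C, 5% CO2, quantified by SYBR Green DNA staining after overnight detergent lysis.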

For assay [2], the system named is CP268. A digest of the protocol: as §1
Assay [3] deals with CP269. Summed up:
as §1

Assay [4] relates to CP286. Summed up: as §1
The test system of assay [5] is CP291. Summed up:
as §1

In assay [6] the test system is CP297. Summed up:
as §1

In assay [7] the test system is CP305. A digest of the protocol:
as §1

Assay [8] has as its system CP315. A digest of the protocol:
as §1

In assay [9] the test system is CP325. Summed up:
as §1

For assay [10], the system named is CP329. A digest of the protocol: as §1

Consider 19 molecules from PubChem BioAssay (NCATS).

Records with an inconclusive call do not appear. Active and inactive are the calls of the source. Calls follow the shape of the dose curve; as a rule, active = well fitted inhibition curve with a large enough effect; inconclusive = small, poorly fitted or top-dose-only effect; inactive = flat fitted curve, though single readings scatter.
Potency is read from the fitted curve at half-maximal effect.

Take `CCOC(=O)NC(O)C(Cl)(Cl)Cl` (stereo not given): the Potency entry in assay [1], in [2], in assay [3], in assay [4], in [5] and in assay [6] was “inactive” in each case. In addition, the Potency result in [7], in [8], in [9] and in [10] was “inactive” throughout.
`O=c1n(Cl)c(=O)n(Cl)c(=O)n1Cl`: the Potency result in assay [1], in assay [2], in [3], in assay [4], in assay [5] and in assay [6] was “inactive” throughout. In addition, the Potency entry in assay [7], in [8], in assay [9] and in assay [10] was “inactive” throughout.
Take `Cc1ccc(N=CN(C)C=Nc2ccc(C)cc2C)c(C)c1`: the Potency result in assay [1], in [2], in assay [3], in [4], in assay [5] and in [6] was “inactive” each time. The Potency result in assay [7], in assay [8], in [9] and in assay [10] was “inactive” in each case.
Consider `CNC(=O)NC(O)C(Cl)(Cl)Cl` (stereo not given), for which the Potency result in [1], in assay [2], in assay [3], in assay [4], in assay [5] and in assay [6] was “inactive” each time. Besides, the Potency entry in assay [7], in [8], in [9] and in [10] was “inactive” throughout.
For the molecule `O=C(O)c1nn(Cc2ccc(Cl)cc2Cl)c2ccccc12`, the Potency entry in [1], in assay [2], in assay [3], in assay [4], in assay [5] and in assay [6] was “inactive” each time. For the same molecule, the Potency entry in assay [7], in [8], in [9] and in assay [10] was “inactive” each time.
On to `COC(=O)C1=CCCN(C)C1`, for which the Potency result in assay [1], in [2], in assay [3], in assay [4], in assay [5] and in [6] was “inactive” throughout. For the same molecule, the Potency entry in [7], in assay [8], in assay [9] and in [10] was “inactive” in each case.
On to `C[C@H]1C(=O)O[C@@H]2CCN3CC=C(COC(=O)[C@](C)(O)[C@]1(C)O)[C@H]23`, for which the Potency entry in [1], in [2], in assay [3], in assay [4], in assay [5] and in assay [6] was “inactive” in each case. Also, the Potency entry in [7], in [8], in [9] and in [10] was “inactive” in each case.
As for `CC(C)NCC(O)c1ccc(N)c(C#N)c1` (stereo not given), the Potency entry in assay [1], in assay [2], in assay [3], in assay [4], in [5] and in assay [6] was “inactive” each time. Besides, the Potency entry in [7], in assay [8], in assay [9] and in assay [10] was “inactive” throughout.
In the case of `CC(C)C(Br)C(=O)NC(N)=O` (stereo not given), the Potency result in assay [1], in [2], in assay [3], in assay [4], in assay [5] and in assay [6] was “inactive” each time. Further, the Potency entry in assay [7], in assay [8], in [9] and in [10] was “inactive” in each case.
With `C[C@]12CC[C@H]3[C@@H](CC=C4C[C@@H](O)CC[C@@]43C)[C@@H]1CC[C@@H]2O`, the Potency result in assay [1], in assay [2], in [3], in assay [4], in [5] and in [6] was “inactive” each time. Further, the Potency result in assay [7], in assay [8], in assay [9] and in assay [10] was “inactive” each time.
On to `COP(=S)(OC)Oc1ccc(Sc2ccc(OP(=S)(OC)OC)cc2)cc1`, for which the Potency entry in [1], in assay [2], in assay [3], in assay [4], in assay [5] and in assay [6] was “inactive” each time. The Potency result in [7], in assay [8], in [9] and in [10] was “inactive” in each case.
For `COP(=O)(OC)C(O)C(Cl)(Cl)Cl` (stereo not given), the Potency result in assay [1], in assay [2], in [3], in [4], in [5] and in [6] was “inactive” each time. In addition, the Potency entry in [7], in assay [8], in [9] and in assay [10] was “inactive” each time.
For `ClC1=C(Cl)C2(Cl)C(CBr)CC1(Cl)C2(Cl)Cl` (stereo not given), the Potency result in [1], in assay [2], in assay [3], in assay [4], in assay [5] and in assay [6] was “inactive” each time. Moreover, the Potency entry in assay [7], in assay [8], in [9] and in assay [10] was “inactive” in each case.
As for `CC(C)(C)OC(=O)c1ncn2c1[C@@H]1CCCN1C(=O)c1c(Br)cccc1-2`, the Potency entry in [1], in assay [2], in [3], in assay [4], in [5] and in assay [6] was “inactive” each time. Also, the Potency result in [7], in [8], in assay [9] and in assay [10] was “inactive” in each case.
As to `Cc1ncc2n1-c1ccc(Cl)cc1C(c1ccccc1F)=NC2`, the Potency entry in [1], in [2], in assay [3], in assay [4], in assay [5] and in [6] was “inactive” in each case. The Potency result in assay [7], in assay [8], in [9] and in [10] was “inactive” in each case.
Regarding `COCC(=O)N(c1c(C)cccc1C)C(C)C(=O)OC` (stereo not given), the Potency entry in [1], in assay [2], in [3], in assay [4], in assay [5] and in [6] was “inactive” in each case. For the same molecule, the Potency entry in assay [7], in [8], in assay [9] and in assay [10] was “inactive” each time.
As for `CCCCCCCCCCCC[N+](C)(C)CCOc1ccccc1`, the Potency in assay [1] was 15.1 µM (active); in assay [2], 9.53 µM (active); in assay [3] it was 10.7 µM (active); in assay [4], 2.51 µM (active); in assay [5], 8.49 µM (active); in assay [6], 13.5 µM (active). Further, the Potency in [7] was 8.49 µM (active); in assay [8], 15.1 µM (active); in assay [9] it was 9.53 µM (active); in assay [10] it was 13.5 µM (active).
On to `NC(=O)OCCCc1ccccc1`, for which the Potency entry in assay [1], in assay [2], in assay [3], in [4], in assay [5] and in assay [6] was “inactive” in each case. Further, the Potency entry in [7], in assay [8], in [9] and in assay [10] was “inactive” throughout.
As for `CCN(CC)C(C)C(=O)c1ccccc1` (stereo not given), the Potency result in [1], in assay [2], in assay [3], in assay [4], in [5] and in assay [6] was “inactive” throughout. Moreover, the Potency result in [7], in assay [8], in assay [9] and in [10] was “inactive” each time.
